Active and inactive are the calls of the source. A call without a number means that no potency is given here. Calls follow the shape of the dose curve; as a rule, active = well fitted activation curve with a large enough effect; inconclusive = small, poorly fitted or top-dose-only effect; inactive = no such curve, though single readings can be large or run the other way.

Parathyroid hormone/parathyroid hormone-related peptide receptor (Homo sapiens), sequence (Q03431 whole entry, looked up): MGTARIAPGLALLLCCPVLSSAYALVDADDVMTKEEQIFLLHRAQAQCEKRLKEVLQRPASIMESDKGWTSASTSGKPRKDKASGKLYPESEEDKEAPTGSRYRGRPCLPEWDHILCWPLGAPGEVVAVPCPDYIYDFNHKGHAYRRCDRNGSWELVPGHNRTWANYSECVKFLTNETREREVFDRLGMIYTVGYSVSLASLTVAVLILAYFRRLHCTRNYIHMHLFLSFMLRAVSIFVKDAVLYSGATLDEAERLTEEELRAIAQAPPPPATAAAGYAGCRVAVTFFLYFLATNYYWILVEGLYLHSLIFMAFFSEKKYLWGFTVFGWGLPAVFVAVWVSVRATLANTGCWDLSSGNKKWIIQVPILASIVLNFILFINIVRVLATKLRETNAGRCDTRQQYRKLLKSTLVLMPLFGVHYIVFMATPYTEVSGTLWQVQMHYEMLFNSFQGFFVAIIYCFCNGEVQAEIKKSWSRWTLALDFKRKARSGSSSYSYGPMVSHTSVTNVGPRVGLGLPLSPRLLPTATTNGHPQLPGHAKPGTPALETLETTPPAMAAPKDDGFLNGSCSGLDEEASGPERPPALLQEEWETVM

This experiment addresses Parathyroid hormone/parathyroid hormone-related peptide receptor (Homo sapiens) (UniProt Q03431). The experiment can be described thus: qHTS for PTHR1 Agonists: Optimization Screen against the NCGC LOPAC library (AID 1347079). Conditions: HEK293 GP2 PTHR1 GloSensor cAMP luminescence, 1 h; series mostly up to 57.1 µM. The text has this:
The goal of the proposed studies is to discover new compounds that act as potent agonists on the parathyroid hormone receptor type-1 (PTHR1). The PTHR1 plays critical roles in maintaining blood calcium and phosphate levels, as well as in controlling bone remodeling. PTHR1 agonists could thus be useful for treating diseases such as hypoparathyroidism and osteoporosis. In the former disease, an agonist drug would help maintain normal blood calcium and phosphate levels under conditions of parathyroid hormone deficiency. In the latter disease, an agonist drug would stimulate new bone formation and thus reduce the risk of fracture, under conditions of bone fragility, as occurs in aging. We performed an optimization assay of the quantitative high-throughput screening (qHTS) for the parathyroid hormone receptor type-1 (PTHR1) against the NCGC LOPAC library collection of […] compounds using a unique HEK-293-derived cell line (GP2) that expresses the PTHR1 and a GloSensor cAMP reporter construct. Increase in signal (activation / agonist) is the desired outcome for compounds of interest. NIH Chemical Genomics Center [NCGC] NIH Molecular Libraries Probe Production Centers Network [MLPCN] MLPCN Grant: P01 DK011794 Assay Submitter (PI): Thomas Gardella PhD, Massachusetts General Hospital
Reagents / Controls: M-PTH (1-15) peptide hormone fragments was provided by the assay provider and was used as a control. Column 1 was treated with M-PTH titration (1:2 dilution) beginning with a final concentration of 10uM. Column 2 was treated with M-PTH final concentration of 10uM. Columns 3 and 4 were treated with DMSO only to assess background and noise signal. Assay Steps: Four microLiter of cells suspension was dispensed in a 1536-well assay plate at a final density of 3000 cells/well. The plates were incubated overnight, after which 4uL of 0.5mM of BloTium Luciferin plus 0.5mM IBMX was added. Next, the plate was incubated at 37C for 1hr before 23nL of compound (at various final concentrations from 40uM to 0.32uM) and control were added using a 1536-well array Kalypsys pin-tool. The treated plates were again incubated at 37C for another hour. Luminescence signal was obtained using the PerkinElmer ViewLux plate reader after 15min or room temperature incubation.
On the technique in general: Quantitative high-throughput screening tests each substance at several concentrations.
Turning to `N[C@@H](Cn1oc(=O)[nH]c1=O)C(=O)O`, the Potency entry is “inactive”. On to `COc1ccc2c(c1O)-c1cccc3c1[C@@H](C2)N(C)CC3`, for which the Potency result was “inactive”. In the case of `NC(=O)c1cc(N2CC2)c([N+](=O)[O-])cc1[N+](=O)[O-]`, the Potency entry was “inactive”. For `CCS(=O)(=O)Nc1cccc(C(=C2CCCCC2)c2cnc[nH]2)c1`, the Potency entry is “inactive”. For `NNC(=O)c1ccc(O)cc1`, the Potency entry was “inactive”. Under `COc1ccc2c(c1)C13CCCCC1C(C2)N(C)CC3` (stereo not given) stands “inactive”; under `CN(N=O)c1cc(O)ccc1O`, “inactive”. Under `CC(=O)c1c(O)c(C)c(O)c(Cc2c(O)c3c(c(C(=O)/C=C/c4ccccc4)c2O)OC(C)(C)C=C3)c1O` stands “inactive”; under `CCOC(=O)c1ncn2c1[C@@H]1CCCN1C(=O)c1cc(OC)ccc1-2`, “inactive”; under `CC(C)NP(=O)(NC(C)C)OP(=O)(NC(C)C)NC(C)C`, “inactive”. With `COc1ccc2[nH]cc(CCN)c2c1`, the Potency entry is “inactive”. Under `Nc1ccc(CCN2CCN(c3cccc(C(F)(F)F)c3)CC2)cc1` stands “inactive”; under `C=CCN1CCC23c4c5ccc(O)c4O[C@H]2C(=O)CC[C@@]3(O)C1C5` (stereo not given in full), “inactive”.

In the case of `CC(C)[C@@]1(NC(=O)[C@@H]2C[C@@H]3c4cccc5[nH]cc(c45)C[C@H]3N(C)C2)O[C@@]2(O)[C@@H]3CCCN3C(=O)[C@H](Cc3ccccc3)N2C1=O`, the Potency result was “inactive”. With `C=CCN(C1=NCCN1)c1c(Cl)cccc1Cl`, the Potency result was “inactive”. Under `CCCN1CCc2cccc3c2[C@H]1Cc1ccc(O)c(O)c1-3` stands “inactive”; under `NCCc1ccc(S(=O)(=O)F)cc1`, “inactive”; under `NCC(O)c1cc(O)c(O)cc1F` (stereo not given), “inactive”. Under `CC(N)Cc1c[nH]c2ccc(O)cc12` (stereo not given) stands “inactive”; under `CP(=O)(O)C1=CCNCC1`, “inactive”; under `C=CCN1CC[C@]23c4c5ccc(O)c4O[C@H]2/C(=N/NC(=O)c2ccccc2)CC[C@@]3(O)[C@H]1C5`, “inactive”. On to `CCCN1CCc2cc(O)cc3c2[C@H]1Cc1ccc(O)c(O)c1-3`, for which the Potency entry is “inactive”. Under `NC(N)=Nc1ccc2[nH]c3c(c2c1)C[C@@]1(O)[C@H]2Cc4ccc(O)c5c4[C@@]1(CCN2CC1CC1)[C@H]3O5` stands “inactive”; under `CC(C)(O)[C@@H]1C2OC(=O)[C@@H]1[C@]1(O)C[C@H]3O[C@]34C(=O)O[C@H]2[C@]14C` (tested in a mixture with another compound), “inactive”. Under `COc1ccc(CNC(=O)/C=C/c2ccc3[nH]cc(CCN(C)C)c3c2)cc1` stands “inactive”; under `C[C@@H]1O[C@@H](O[C@H]2C[C@@H](O)[C@]3(CO)[C@@H]4C(CC[C@]3(O)C2)[C@@]2(O)CC[C@H]([C@@H]3COC(=O)C3)[C@@]2(C)C[C@H]4O)[C@H](O)[C@H](O)[C@H]1O` (stereo not given in full), “inactive”.

As for `C[Se]C[C@H](N)C(=O)O`, the Potency entry was “inactive”. For the compound `C[C@H](Cc1ccc2c(c1)OC(C(=O)O)(C(=O)O)O2)NC[C@H](O)c1cccc(Cl)c1`, the Potency entry is “inactive”. As for `CCCN(CCC)CCc1ccc(O)c(O)c1`, the Potency entry was “inactive”. As for `CC(N)Cc1c[nH]c2ccc(OCc3cccs3)cc12` (stereo not given), the Potency result is “inactive”. Regarding `C[N+]1(C)C2CCC1CC(OC(=O)c1c[nH]c3ccccc13)C2` (stereo not given), the Potency result was “inactive”. As to `c1ccc2c(N3CCNCC3)cccc2c1`, the Potency result was “inactive”. Under `NC(Cc1cc(O)c(O)cc1O)C(=O)O` (stereo not given) stands “inactive”; under `CC(C)(C)c1o[nH]c(=O)c1CC(N)C(=O)O` (stereo not given), “inactive”. Under `O=[N+]([O-])/C=C/c1ccc2c(c1)OCO2` stands “inactive”. Under `NC(C(=O)O)c1cc(=O)[nH]o1` (stereo not given) stands “inactive”; under `OCc1cnc[nH]1`, “inactive”. For `C=CCN1CCc2cccc3c2[C@H]1Cc1ccc(O)c(O)c1-3`, the Potency entry is “inactive”. Under `CCCn1c(=O)c2[nH]c(C3CCCC3)nc2n(CCCOC(=O)c2ccc(S(=O)(=O)F)cc2)c1=O` stands “inactive”; under `N#CCCN`, “inactive”.

For the origin of these results see PubChem BioAssay (NCATS).
